We go through 15 compounds from PubChem BioAssay (NCI).

Some test systems named below: HCT-15 colon; HT29 colon; SNB-75 CNS; U251 CNS; PC-3 prostate; SK-MEL-5 melanoma; UACC-62 melanoma; LOX IMVI melanoma; SK-MEL-28 melanoma; SNB-19 CNS.
Holding throughout (experiment): NCI-60 one-dose screen, 48 h (100 = growth as untreated, 0 = no growth, -100 = all killed)
Holding throughout (settings): 10 µM unless noted

SMILES strings stand for the structures. About 83,000 compounds went through this panel and 20% of them were active in at least one assay; those are over-represented in the sample as a whole.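 Step 1: grow cells in 96-well plates. Step 2: add test compound at a single concentration. Step 3: incubate 48 h. Step 4: record percent growth.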 Values without a mark were called inactive. Activity calls are given as the source filed them. The calls were made as follows: active = growth percent below 10; inactive = the rest.

For the compound `CCCCCCN1C(=O)/C(=c2\sc3n(c2=O)C2C(NN=3)N(CC)C(=O)N2CC)c2ccccc21` (stereo not given), the growth in the test on HCT-15 colon was 1.65% (active); with HT29 colon, -24.7% (active); with SNB-75 CNS, -38.4% (active); with U251 CNS, -21.3% (active); with PC-3 prostate it was 15.2%; in the test on SK-MEL-5 melanoma, 26.8%. In addition, the growth with UACC-62 melanoma was 30.7%; in the test on LOX IMVI melanoma, -23% (active); with SK-MEL-28 melanoma, 35.1%.

With `Cc1ccc(NC2=C(Cl)C(=O)c3nc(C)ccc3C2=O)cc1`, the growth in the test on HCT-15 colon was -77.1% (active); in the test on HT29 colon it was 82.4%; in the test with SNB-75 CNS it was -41.9% (active); with SNB-19 CNS it was 47.3%; in the test on PC-3 prostate, 29.9%; in the test on SK-MEL-5 melanoma, -90.8% (active). Besides, the growth was -70.4% (active) in the test with UACC-62 melanoma, -78.2% (active) in the test on LOX IMVI melanoma and -79% (active) with SK-MEL-28 melanoma.

For `C[C@H](C(=O)Nc1ccc(S(N)(=O)=O)cc1)S(=O)(=O)c1ccccc1`, the growth with HCT-15 colon is 98.1%; in the test on HT29 colon, 107%; with SNB-75 CNS, 96.9%; in the test with U251 CNS, 97.5%; in the test with PC-3 prostate it was 101%; in the test with UACC-62 melanoma, 102%. The growth with LOX IMVI melanoma is 98%; in the test with SK-MEL-28 melanoma, 115%.

On to `COc1ccc(C2C(C#N)=C(N)Oc3c2sc2c(C)cccc32)cc1` (stereo not given), for which the growth with HCT-15 colon was 9.6% (active); with HT29 colon, 6.72% (active); in the test on SNB-75 CNS, -4.52% (active); with U251 CNS it was 25.4%; in the test on PC-3 prostate it was 11.3%; in the test on SK-MEL-5 melanoma, 29%. The growth is 19.3% with UACC-62 melanoma, 17.2% in the test on LOX IMVI melanoma and 57.1% with SK-MEL-28 melanoma.

Consider `COc1cccc(-c2nn(-c3ccccc3)cc2-c2ccnc(N3CCOCC3)c2)c1`, for which the growth is 85.9% with HCT-15 colon; 86.7% in the test with HT29 colon; 97.2% in the test on SNB-75 CNS; 96.2% with U251 CNS; 70.2% in the test with PC-3 prostate; 80.4% in the test on SK-MEL-5 melanoma. Further, the figures for the growth in the test on UACC-62 melanoma, in the test with LOX IMVI melanoma and in the test with SK-MEL-28 melanoma were 71.8%, 89.7% and 108%, respectively.

For `Cc1cccc2c(=O)c3c(sc12)c(NCc1ccccc1)nc1ccccc13`, the growth in the test on HCT-15 colon is 64.3%; in the test with HT29 colon it was 83.4%; in the test on SNB-75 CNS, 96.1%; in the test on U251 CNS, 101%; with PC-3 prostate, 89.1%; in the test with SK-MEL-5 melanoma, 94.5%. Moreover, the figures for the growth in the test with UACC-62 melanoma, in the test on LOX IMVI melanoma and with SK-MEL-28 melanoma were 74.3%, 93.6% and 116%, respectively.

Take `Cc1ccc(C(=O)NN2C(=O)CSC2c2ccc(Cl)cc2)cn1` (stereo not given): the growth was 90.1% in the test with HCT-15 colon; 105% in the test with HT29 colon; 95.8% with SNB-75 CNS; 93.3% with U251 CNS; 87.5% in the test on PC-3 prostate; 99.2% with SK-MEL-5 melanoma. For the same compound, the values for the growth in the test on UACC-62 melanoma, in the test on LOX IMVI melanoma and with SK-MEL-28 melanoma were 93.5%, 97.4% and 90.8%, respectively.

As to `CN1C(=O)N(C)C2Nn3c(s/c(=C\c4ccccc4)c3=O)=NC21` (stereo not given), the growth was 93.1% with HCT-15 colon; 106% in the test on HT29 colon; 71.4% in the test on SNB-75 CNS; 96.2% in the test on U251 CNS; 101% with PC-3 prostate; 101% with SK-MEL-5 melanoma. For the same compound, the results for the growth with UACC-62 melanoma, in the test with LOX IMVI melanoma and in the test on SK-MEL-28 melanoma were 90.9%, 92.6% and 105%, respectively.

On to `COc1nc2ccccc2cc1-c1nc2c(cnn2-c2ccccc2)c(=O)[nH]1`, for which the growth is 24.8% in the test with HCT-15 colon; 9.45% (active) in the test on HT29 colon; 28.2% with SNB-75 CNS; 37.8% in the test on U251 CNS; 41.2% in the test with PC-3 prostate; 41.7% with SK-MEL-5 melanoma. Also, the figures for the growth in the test on UACC-62 melanoma, in the test on LOX IMVI melanoma and in the test with SK-MEL-28 melanoma were 36.3%, 35% and 56.7%, respectively.

As to `O=CN1N=C(c2ccc(Nc3ccnc4cc(Cl)ccc34)cc2)CC1c1ccccc1` (stereo not given), the growth in the test on HCT-15 colon is 15.4%; with HT29 colon, 11.6%; in the test on SNB-75 CNS, 56.4%; with U251 CNS, 34.5%; in the test on PC-3 prostate it was 42.4%; in the test on UACC-62 melanoma it was 38.4%. The growth with LOX IMVI melanoma is 13.7%; in the test on SK-MEL-28 melanoma, 44.4%.

In the case of `c1ccc2cc(C[n+]3ccn(CCCCCCn4cc[n+](Cc5ccc6ccccc6c5)c4)c3)ccc2c1`, the growth was 96.4% in the test on HCT-15 colon; 22.8% in the test on HT29 colon; 26.7% with SNB-75 CNS; 48.8% in the test with SNB-19 CNS; 65.4% with PC-3 prostate; 42.3% in the test with SK-MEL-5 melanoma. For the same compound, the figures for the growth in the test with LOX IMVI melanoma and in the test on SK-MEL-28 melanoma were 66.8% and 63.4%, respectively.

For the compound `O=[N+]([O-])c1ccc(Cl)c(-c2cc(CCCCO)on2)c1`, the growth was 110% in the test on HCT-15 colon; 103% in the test with HT29 colon; 95.4% in the test on SNB-19 CNS; 101% with U251 CNS; 104% in the test with PC-3 prostate; 104% in the test with SK-MEL-5 melanoma. In addition, the growth is 93.8% in the test with UACC-62 melanoma, 97.6% in the test on LOX IMVI melanoma and 107% in the test with SK-MEL-28 melanoma.

On to `COc1ccc2sc3c(NCCCN(C)C)nc4ccccc4c3c(=O)c2c1`, for which the growth is 50.2% with HCT-15 colon; -47.5% (active) with HT29 colon; 71.4% in the test on SNB-19 CNS; -1.18% (active) in the test with U251 CNS; 63% in the test on PC-3 prostate; 77.3% in the test with UACC-62 melanoma. Also, the growth with LOX IMVI melanoma was -100% (active); in the test on SK-MEL-28 melanoma, -73.1% (active).

Take `COc1cc(C(=O)N/N=C/c2cc3cc(OCc4ccccc4)ccc3nc2OC)cc(OC)c1OC`: the growth in the test with HCT-15 colon was 80.3%; in the test on HT29 colon, 82.9%; in the test with SNB-19 CNS, 90.3%; in the test with U251 CNS, 84.8%; with PC-3 prostate, 68.1%; in the test with SK-MEL-5 melanoma it was 63.7%. Moreover, the growth in the test on UACC-62 melanoma was 84.3%; in the test with LOX IMVI melanoma, 81.9%; in the test with SK-MEL-28 melanoma, 100%.

Regarding `[O-][n+]1c2ccccc2[n+]([O-])c2c3ccccc3[nH]c21`, the growth is 78.7% in the test on HCT-15 colon; 77.3% in the test with HT29 colon; 85% with SNB-19 CNS; 53.2% in the test on U251 CNS; 66.4% with PC-3 prostate; 20.7% in the test on UACC-62 melanoma. Further, the growth in the test on LOX IMVI melanoma was 98.3%; with SK-MEL-28 melanoma, 117%.
